Active and inactive are the calls of the source. The calls were made as follows: active = hit-call score of the fitted dose curve at least 0.9, where 1 is the maximum; inactive = score below 0.9.
Key:
Details in all cases: mRNA level, 48 h; actives raise or lower the signal
[1] = read-out: Early growth response protein 1 (EGR1) transcription factor, EGR1 (gene 1958); assay: LTEA_HepaRG_EGR1: Life Technologies and Expression Analysis (LTEA) Assay for Early growth response protein 1 (EGR1) transcription factor using HepaRG (AID 2283490)
Procedure, shortened: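 Differentiated HepaRG cells in serum-free induction medium exposed 48 hours, duplicate, to 8 half-log concentrations up to 100 uM in 0.5% DMSO. EGR1 mRNA measured by TaqMan qRT-PCR, normalized to ACTB, GAPDH, POLR2A; bidirectional fit versus DMSO.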

[2] = read-out: Ezrin (EZR), EZR (gene 7430); assay: LTEA_HepaRG_EZR: Life Technologies and Expression Analysis (LTEA) Assay for Ezrin (EZR) using HepaRG (AID 2283491)
Procedure, shortened: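 Gain or loss of EZR mRNA is scored relative to 0.5% DMSO in human HepaRG cultures treated 48 h with test chemicals in duplicate, eight half-log concentrations from 100 uM.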

[3] = read-out: Cytochrome P450 3A7 (Homo sapiens) (UniProt P24462); assay: LTEA_HepaRG_CYP3A7: Life Technologies and Expression Analysis (LTEA) Assay for CYP3A7 using HepaRG (AID 2283492)
Procedure, shortened: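 qRT-PCR of CYP3A7 in HepaRG lysates after 48 h treatment; concentration-response (8 points, max 100 uM) analysed bidirectionally relative to 0.5% DMSO controls.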

CYP3A5 (gene 1577) = assay: LTEA_HepaRG_CYP3A5: Life Technologies and Expression Analysis (LTEA) Assay for CYP3A5 using HepaRG (AID 2283493)
Procedure, shortened: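 HepaRG plated 48 h, switched to serum-free induction medium, chemicals added 48 h (max 100 uM, half-log, 0.5% DMSO). RNA isolated; CYP3A5 by TaqMan qRT-PCR. Gain/loss vs DMSO.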

[4] = read-out: Fatty Acid-Binding Protein 1 (FABP1), FABP1 (gene 2168); assay: LTEA_HepaRG_FABP1: Life Technologies and Expression Analysis (LTEA) Assay for Fatty Acid-Binding Protein 1 (FABP1) using HepaRG (AID 2283494)
Procedure, shortened: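 Differentiated human HepaRG cells exposed 48 h in serum-free induction medium to eight half-log concentrations up to 100 uM (0.5% DMSO), duplicate. FABP1 mRNA by qRT-PCR, normalised to ACTB, GAPDH, POLR2A; bidirectional fitting against DMSO.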

[5] = read-out: Cytochrome P450 4A22 (Homo sapiens) (UniProt Q5TCH4); assay: LTEA_HepaRG_CYP4A22: Life Technologies and Expression Analysis (LTEA) Assay for Cytochrome P450 4A22 (CYP4A22) using HepaRG (AID 2283495)
Procedure, shortened: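 Concentration-response (8 points, max 100 uM, 0.5% DMSO) in human HepaRG liver cells after 48 h exposure. CYP4A22 mRNA by TaqMan qRT-PCR with housekeeping-gene normalization.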

[6] = read-out: Glutathione S-Transferase (GSTA2), GSTA2 (gene 2939); assay: LTEA_HepaRG_GSTA2: Life Technologies and Expression Analysis (LTEA) Assay for Glutathione S-Transferase (GSTA2) using HepaRG (AID 2283497)
Procedure, shortened: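 Differentiated human HepaRG cells were exposed in duplicate for 48 h in serum-free induction medium, 8 points from 100 uM top in half-log steps, 0.5% DMSO. GSTA2 mRNA was measured by TaqMan qRT-PCR, normalized to ACTB, GAPDH and POLR2A; bidirectional fit versus DMSO.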

[7] = read-out: Glutamate-cysteine ligase catalytic (GCLC), GCLC (gene 2729); assay: LTEA_HepaRG_GCLC: Life Technologies and Expression Analysis (LTEA) Assay for Glutamate-cysteine ligase catalytic (GCLC) using HepaRG (AID 2283498)
Procedure, shortened: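 Differentiated HepaRG cells exposed 48 h in serum-free induction medium, eight-point half-log series topping at 100 uM in 0.5% DMSO, duplicates. GCLC mRNA by qRT-PCR normalized to ACTB, GAPDH and POLR2A, fitted bidirectionally versus DMSO.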

[8] = read-out: growth arrest and DNA damage 45 (GADD45G), GADD45G (gene 10912); assay: LTEA_HepaRG_GADD45G: Life Technologies and Expression Analysis (LTEA) Assay for growth arrest and DNA damage 45 (GADD45G) using HepaRG (AID 2283499)
Procedure, shortened: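 Concentration-response in HepaRG: 48 h dosing, 0.5% DMSO, highest level 100 uM. GADD45G expression by qRT-PCR, normalised to endogenous controls; bidirectional fit to DMSO.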

[9] = read-out: Glutamate-cysteine ligase regulatory (GCLM), GCLM (gene 2730); assay: LTEA_HepaRG_GCLM: Life Technologies and Expression Analysis (LTEA) Assay for Glutamate-cysteine ligase regulatory (GCLM) using HepaRG (AID 2283500)
Procedure, shortened: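 Cells were plated, cultured 48 h, switched to serum-free induction medium, then dosed in duplicate for 48 h at eight half-log concentrations up to 100 uM. RNA was then profiled by qRT-PCR; gain or loss versus DMSO was fitted.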

[10] = read-out: Glutathione S-transferase M3 (GSTM3), GSTM3 (gene 2947); assay: LTEA_HepaRG_GSTM3: Life Technologies and Expression Analysis (LTEA) Assay for Glutathione S-transferase M3 (GSTM3) using HepaRG (AID 2283501)
Procedure, shortened: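 Expression of GSTM3 is determined by qRT-PCR in human liver HepaRG cells treated 48 h with an 8-point half-log range from 100 uM in 0.5% DMSO.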

[11] = read-out: Heat shock 70 kDa protein 1 (HSPA1A), gene 3303; assay: LTEA_HepaRG_HSPA1A: Life Technologies and Expression Analysis (LTEA) Assay for Heat shock 70 kDa protein 1 (HSPA1A) using HepaRG (AID 2283502)
Procedure, shortened: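 Readout is HSPA1A transcript level by microfluidic qRT-PCR, normalized to three housekeeping genes and analysed for gain or loss of signal relative to 0.5% DMSO. Human HepaRG cultures received test chemicals for 48 h at up to 100 uM.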

[12] = read-out: Hypoxia-inducible factor 1-alpha (Homo sapiens) (UniProt Q16665); assay: LTEA_HepaRG_HIF1A: Life Technologies and Expression Analysis (LTEA) Assay for Hypoxia-inducible factor 1 (HIF1A) Trancription factor using HepaRG (AID 2283503)
Procedure, shortened: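 Differentiated HepaRG cells in serum-free induction medium exposed 48 h, in duplicate, to 8-point half-log series from 100 uM in 0.5% DMSO. HIF1A mRNA measured by TaqMan qRT-PCR, normalized to ACTB/GAPDH/POLR2A, fitted bidirectionally versus DMSO.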

[13] = read-out: 3-Hydroxy-3-Methylglutaryl-CoA Synthase 2 (HMGCS2), HMGCS2 (gene 3158); assay: LTEA_HepaRG_HMGCS2: Life Technologies and Expression Analysis (LTEA) Assay for 3-Hydroxy-3-Methylglutaryl-CoA Synthase 2 (HMGCS2) using HepaRG (AID 2283504)
Procedure, shortened: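 This steatosis marker was read as HMGCS2 mRNA change in HepaRG cells treated 48 h with up to 100 uM chemical. Normalisation used housekeeping genes; activity in either direction was fitted relative to 0.5% DMSO vehicle.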

HGF (gene 3082) = assay: LTEA_HepaRG_HGF: Life Technologies and Expression Analysis (LTEA) Assay for Hepatocyte Growth Facto (HGF) using HepaRG (AID 2283505)
Procedure, shortened: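 Using HepaRG monolayers kept in 0.5% DMSO, chemicals were tested in duplicate over eight half-log concentrations from 100 uM for 48 h. Endpoint: HGF mRNA change relative to DMSO, normalized to ACTB/GAPDH/POLR2A.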

[14] = read-out: Insulin Like Growth Factor 1 (IGF1), IGF1 (gene 3479); assay: LTEA_HepaRG_IGF1: Life Technologies and Expression Analysis (LTEA) Assay for Insulin Like Growth Factor 1 (IGF1) using HepaRG (AID 2283506)
Procedure, shortened: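 HepaRG, plated 48 h, then switched to serum-free induction media; test chemical 8-pt half-log from 100 uM (0.5% DMSO), duplicate, 48 h. Lysis in RLT, TaqMan qRT-PCR, norm. ACTB/GAPDH/POLR2A. Bidirectional fit vs DMSO.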

[15] = read-out: Intercellular Adhesion Molecule 1 (ICAM1), ICAM1 (gene 3383); assay: LTEA_HepaRG_ICAM1: Life Technologies and Expression Analysis (LTEA) Assay for Intercellular Adhesion Molecule 1 (ICAM1) using HepaRG (AID 2283507)
Procedure, shortened: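 Using the human liver line HepaRG, compounds are tested in duplicate over 48 h at concentrations up to 100 uM. Expression is determined by TaqMan qRT-PCR, normalized to endogenous controls, and analysed relative to 0.5% DMSO vehicle.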

[16] = read-out: Insulin-like growth factor-binding protein 1 (IGFBP1), IGFBP1 (gene 3484); assay: LTEA_HepaRG_IGFBP1: Life Technologies and Expression Analysis (LTEA) Assay for Insulin-like growth factor-binding protein 1 (IGFBP1) using HepaRG (AID 2283508)
Procedure, shortened: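 HepaRG, 48 h, 8 conc. (max 100 uM, half-log), duplicates, 0.5% DMSO. Readout: TaqMan qRT-PCR, ACTB/GAPDH/POLR2A normalisation. Fit: bidirectional vs DMSO.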

[17] = read-out: Interleukin 6 (IL6), IL6 (gene 3569); assay: LTEA_HepaRG_IL6: Life Technologies and Expression Analysis (LTEA) Assay for Interleukin 6 (IL6) using HepaRG (AID 2283509)
Procedure, shortened: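 HepaRG cells exposed in duplicate for 48 h to eight half-log concentrations, top 100 uM, in 0.5% DMSO serum-free induction medium. mRNA measured by qRT-PCR, normalized to ACTB, GAPDH and POLR2A. Bidirectional fit versus DMSO.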

[18] = read-out: Cytochrome P450 7A1 (Homo sapiens) (UniProt P22680); assay: LTEA_HepaRG_CYP7A1: Life Technologies and Expression Analysis (LTEA) Assay for Cytochrome P450 7A1 (CYP7A1) using HepaRG (AID 2283496)
Procedure, shortened: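 HepaRG cells plated 48 h, then switched to serum-free induction medium and exposed in duplicate for 48 h to 8-point half-log series from 100 uM in 0.5% DMSO. CYP7A1 mRNA by qRT-PCR (TaqMan), normalized to ACTB/GAPDH/POLR2A; bidirectional fit versus DMSO.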

Measured: AC50

Cytochrome P450 3A7 (Homo sapiens), sequence (P24462 whole entry, looked up): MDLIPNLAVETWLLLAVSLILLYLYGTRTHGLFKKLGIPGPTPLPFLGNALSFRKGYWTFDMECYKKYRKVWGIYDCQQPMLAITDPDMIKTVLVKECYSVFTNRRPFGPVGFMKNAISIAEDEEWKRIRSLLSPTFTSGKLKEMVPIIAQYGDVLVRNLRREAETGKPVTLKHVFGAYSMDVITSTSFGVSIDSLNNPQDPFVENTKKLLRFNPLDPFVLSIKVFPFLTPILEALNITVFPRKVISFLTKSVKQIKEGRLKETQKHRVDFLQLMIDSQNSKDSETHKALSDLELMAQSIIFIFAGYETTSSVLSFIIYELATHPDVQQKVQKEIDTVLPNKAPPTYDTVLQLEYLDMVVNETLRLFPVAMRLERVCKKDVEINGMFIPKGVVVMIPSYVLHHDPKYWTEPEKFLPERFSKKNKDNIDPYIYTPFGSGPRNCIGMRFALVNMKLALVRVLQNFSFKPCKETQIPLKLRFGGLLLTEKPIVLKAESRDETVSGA
Hypoxia-inducible factor 1-alpha (Homo sapiens), sequence (Q16665 whole entry, looked up): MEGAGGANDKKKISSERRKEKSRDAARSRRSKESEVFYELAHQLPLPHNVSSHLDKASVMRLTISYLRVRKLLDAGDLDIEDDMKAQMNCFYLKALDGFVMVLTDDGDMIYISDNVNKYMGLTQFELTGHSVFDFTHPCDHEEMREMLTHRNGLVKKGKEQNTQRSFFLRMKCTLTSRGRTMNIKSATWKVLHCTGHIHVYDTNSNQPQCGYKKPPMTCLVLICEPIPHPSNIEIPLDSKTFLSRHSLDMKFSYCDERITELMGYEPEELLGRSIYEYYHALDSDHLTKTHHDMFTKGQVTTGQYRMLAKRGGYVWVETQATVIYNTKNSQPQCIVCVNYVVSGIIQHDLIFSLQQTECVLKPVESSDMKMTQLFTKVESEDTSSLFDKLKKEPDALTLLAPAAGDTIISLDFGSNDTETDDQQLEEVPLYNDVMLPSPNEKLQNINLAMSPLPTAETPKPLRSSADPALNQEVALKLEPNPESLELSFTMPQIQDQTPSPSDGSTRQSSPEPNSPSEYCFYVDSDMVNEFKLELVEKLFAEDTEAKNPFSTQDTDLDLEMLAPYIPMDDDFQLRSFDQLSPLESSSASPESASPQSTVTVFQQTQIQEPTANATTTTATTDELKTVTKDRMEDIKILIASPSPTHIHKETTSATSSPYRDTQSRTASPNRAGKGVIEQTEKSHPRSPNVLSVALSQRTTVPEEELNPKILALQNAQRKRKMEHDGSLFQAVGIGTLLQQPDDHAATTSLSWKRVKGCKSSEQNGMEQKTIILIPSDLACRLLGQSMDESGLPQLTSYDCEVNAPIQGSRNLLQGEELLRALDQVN

CNC(=O)Oc1ccccc1OC(C)C
active: [3] 1.52 µM
not listed: [18]
inactive: all other assays above

O=C(Nc1ccccc1)Nc1cnns1
active: [3] 50 µM | [4] 65.5 µM | [5] 73.5 µM | [18] 50 µM | [6] 65.3 µM | [9] 80.3 µM | [13] 73.7 µM | [14] 50 µM | [16] 83.5 µM
inactive: CYP3A5 (gene 1577) | [7] | [8] | [10] | [11] | [12] | HGF (gene 3082) | [15]

CCOCN(C(=O)CCl)c1c(C)cccc1CC
active: [3] 86.2 µM | [4] 87.7 µM | [5] 92.5 µM | [18] 84.6 µM | [6] 83.4 µM | [8] 77.9 µM | [13] 81.2 µM | [14] 76.4 µM | [16] 63 µM
inactive: all other assays above

CC(C)N(C(=O)COc1nnc(C(F)(F)F)s1)c1ccc(F)cc1
active: [4] 23 µM | [18] 24.7 µM | [6] 50 µM | [13] 50 µM
inactive: all other assays above

OCCOc1ccccc1
inactive: all assays above

CNC(=O)/C=C(\C)OP(=O)(OC)OC
inactive: all assays above
